# In the supplement of paper PMC6555819:
# Assays:
# Experiment in all cases: PBM binding z-score (relative to random genomic background probes); higher = stronger binding; sequences stand for … in GC…GCGATTGACAGCGTAGAATGAAGG
# [1] = test system: RARb homodimer (NR concentration 270 nM)
# How it was run: (§1)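 Ligand-free nuclear receptor dimers were applied to custom Agilent 4×180K protein-binding microarrays whose double-stranded probes carried direct-repeat seeds, single-nucleotide variants, half-site ablations and random human genomic background sequences in 34-nt variable regions. Incubation lasted 1 h. Binding z-scores were computed against the random background probes from regression-normalized fluorescence.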
# [2] = test system: RARg:RXRa (NR concentration 270 nM, RXRa partner concentration 90 nM)
# How it was run: as §1
# [3] = test system: RARg homodimer (NR concentration 270 nM)
# How it was run: as §1
# [4] = test system: RXRa DBDmut IVT, anti-RXR (DBD mutation: RXRa K156A/R161A, NR concentration 90 nM)
# How it was run: as §1
# [5] = test system: RXRa homodimer (NR concentration 180 nM)
# How it was run: as §1
# [6] = test system: THRa:RXRa (NR concentration 90 nM, RXRa partner concentration 90 nM)
# How it was run: as §1
# [7] = test system: THRa homodimer (NR concentration 90 nM)
# How it was run: as §1
# [8] = test system: VDR homodimer (NR concentration 270 nM)
# How it was run: as §1
Sequence,PBM binding z-score [1],PBM binding z-score [2],PBM binding z-score [3],PBM binding z-score [4],PBM binding z-score [5],PBM binding z-score [6],PBM binding z-score [7],PBM binding z-score [8]
ACTAGCAGGCCAAGGATCACTCAAGATTAGTCCG,-0.025,0.215,0.422,-0.378,0.137,-0.0655,-0.556,-0.55
TGAGTGAGGTTATAAGATCAGGGAACGTTGCAAA,0.44,1.43,1.12,0.109,1.88,1.59,0.117,0.655
CCTCGGAGGACAGAAGGTCAGTGCTGTCCGCTTT,3.69,3.14,3.23,0.236,1.25,1.88,-0.0278,0.261
GGAACGAGGGCATTCGAGATGATAGCATGGCGAT,0.609,1.13,1.65,3.05,1.02,1.44,-0.487,2.01
ATCTCTAGGTAACCAGTTCAGTGAAAGAGAGGAC,1.05,0.822,0.768,0.358,0.791,1.35,1.18,1.35
CGTCCAAGGTCAGAGAGGTCAGTGATTGCCGAGT,5.16,6.26,7.26,3.31,5.33,4.13,3.03,5.48
CGAACTAGGTCATTGAGAGGACAGTGAATAGTAA,3.22,5.93,4.96,2.07,3.22,3.42,1.08,1.56
TCTGCTAGGTCAGTTGGCCAGCTAACGAGCTGCC,2.15,2.56,3.53,0.428,0.616,1.27,-0.473,-0.804
TCTTGTAGATCAGCAGGTTACGAAAGCTGGCCAA,0.128,-0.124,-0.187,0.505,0.318,0.29,-0.291,-0.293
CTAGACAGGTGAAAGGTAACTCAGTCTGGTACGC,0.55,1.36,0.619,-0.39,2.23,0.865,-0.398,-0.464
TCTAGTTGGTCAAATGTCACACACTCGAAATGCG,1.64,1.73,1.78,1.24,1.68,0.653,0.677,0.702
ATCTCTAGGTAAAGTTCAGTAAAAGATCGATAGA,2.39,2.22,2.74,1.27,1.18,1.23,0.183,2.13
CGAACTAGGTCAGAACAGGACAGGGAAGGATGAT,2.37,2.58,2.91,0.62,1.26,3.92,0.578,0.472
TTACCAAGGTGAGCTGAGGTCTTTGATCCAACTC,0.568,0.335,0.384,-0.584,0.322,4.17,0.8,-0.646
GGAACGAGGGCAAGTTGATATCAGAGTTTGATGG,1.7,1.66,2.58,2.63,0.916,1.46,0.151,2.21
GGAACGAGGGCAAACTTGATAGCATCTGTCGACG,1.03,1.52,1.62,3.1,1.17,1.09,-0.309,1.61
AGAATGAGGTTATACGTAGATTAGGGAAGAAAGT,0.89,1.67,1.05,1.49,2.3,2.27,0.694,1.09
CCGACTGGGGCAAGGTTTCCATAACGCACAGCCA,0.28,0.112,0.326,-0.561,-0.0639,-0.0993,-0.3,-0.47
TCTTGTAGATCAGTAGAGGTTAAGAAAGTGCGCT,1.26,0.475,0.344,0.802,1.24,1.88,-0.288,0.245

Sequence,PBM binding z-score [1],PBM binding z-score [2],PBM binding z-score [3],PBM binding z-score [4],PBM binding z-score [5],PBM binding z-score [6],PBM binding z-score [7],PBM binding z-score [8]
CCTTACGGGTCACTCCAGGTTATGGCATCGGAGT,3.07,4.46,4.54,1.4,4.22,5.16,0.627,1.62
ATCGAAAGGTCGACGAGGTGAGTAGACACCGTTT,2.83,4.43,3.75,0.736,4.27,3.85,0.861,0.955
ATCTCTAGGTAACAAGATCAGTGAAAGAGAGGAC,0.262,0.574,0.868,-0.259,0.265,0.927,0.466,0.364
TCTTGTAGATCAGCAGGATAAGAAAGCTGGCCAA,-0.798,-0.461,-0.47,0.379,-0.273,-0.557,-0.84,-0.775
CCGACTGGGGCATAAGGTTACCATAAGCCAGCCC,1.69,1.62,1.17,-0.574,1.13,2.01,1.13,-0.0146
AGAACGACGGCAATGAGTTGATAGCACGGGTGGC,-0.961,-0.245,-0.185,-0.402,0.0598,-0.626,-1.12,-0.0582
CAAACTAGGTCAAGGTCAACGTCGGTTTGTGCCA,5.65,6.16,6.86,2.58,5.91,4.62,4.3,3.89
CATACAGGGTCAGCTTGGCCAGAGTAGGGACGGC,3.06,4.12,4.29,1.58,4.13,2.85,0.515,0.849
TCTTGCAGATCAGCAGGTTAAGAAAGCTGGCCAA,-0.126,-0.0186,-0.618,-0.0927,0.33,0.0241,-0.879,-0.987
TCGAGTAGGTTAGGCGCATTCAGAATGGCGTCGA,-0.314,-0.45,-0.527,-0.0106,-0.118,-0.415,-0.996,-0.809
CCTACTGGTCCATTCAGAGGTCATTGATCATATG,4.13,3.66,2.62,1.73,3.92,2.91,2.07,4.16
TTACCAAGGTGAAGGTCGTCGATCCCTCTGTAGA,1.78,1.59,1.7,-0.188,2.12,2.36,0.653,-0.137
TCGAGTAAGTTACCAATGGGGCATTCAGCTTTCT,-0.474,-0.261,-0.771,0.494,-0.0395,-0.445,-0.524,-0.319
TCATATAGGTAAATGCTAGGCGAAAGTCCGATCT,-0.15,0.217,0.256,1.43,0.556,0.231,0.0597,0.181
CCGACTGGGGCAGAAAGGTGACCATACCATCCGG,1.8,0.634,0.776,-0.975,0.533,0.282,-0.472,-0.595
CCTACTGGGCCATTCAGAGGTCATTGAGCATATG,4.08,4.6,3.1,0.996,3.54,3.27,1.22,3.44
TCGAGTATGTTAGTCGGGGCATTCAGCCAACATA,-0.183,-0.172,-0.574,0.723,-0.06,0.102,-0.431,0.226
CAAACTAGGTCAAAGGTCAATGTCGAGCCAACCA,5.2,8.62,7.28,3.16,9.99,4.71,1.71,3.03
AGTCAAAATTCATCTAGGTAACGTAAGATATGCT,-0.349,0.038,0.342,0.0782,-0.00435,0.538,0.0978,-0.296

Sequence,PBM binding z-score [1],PBM binding z-score [2],PBM binding z-score [3],PBM binding z-score [4],PBM binding z-score [5],PBM binding z-score [6],PBM binding z-score [7],PBM binding z-score [8]
GATACAGGGTCTAGGCCAGAGTACGCGTATTGAT,-0.143,0.0579,0.175,-0.382,-0.304,-0.508,-0.824,0.154
ATATGTAGGTTATCGGGTCATCCAGTTTGCGCAT,3.46,3.7,2.8,1.33,3.78,3.68,3.07,3.89
CCTAGTTGGTCAAGGTCACACAGGCTATAGGTAC,4.45,4.8,5.13,2.24,4.86,4.16,4.07,4.27
CGTCAAAGTTCAACTAAGGTAACGTGAAGCACGC,4.14,6.07,6.8,4.62,5.49,5.14,1.68,3.84
TCTCGTTGGTCACGGAGGTCACACACGACGGGTA,4.68,4.95,4.91,0.929,4.39,3.73,2.29,2.98
ACTCGCAGGCCAAGTTTGGGTCACTCAAACAAAG,2.5,2.65,1.73,0.0285,0.756,2.72,1.1,0.548
GCTTACGGGACAAAGGTTATAGCATGAATAGAAT,1.47,2.52,1.27,0.777,2.36,1.55,-0.159,0.681
ATATGTAGGTTACATCCTGGTCATTCAGGCTATG,1.25,1.72,1.3,0.78,1.35,1.26,0.551,0.582
CGAACGAGGGCATGAGTTGCTAGCAAATGCCGAT,0.64,1.05,1.42,2.17,0.709,1.11,-0.232,1.05
ACTAGTTGGTCAGATGAGGTCACACACAATTCGG,4.39,3.94,3.9,1.44,4.3,4.8,4.95,4.21
TCGAGTAGGTGAGGGGCATTCAGAATGGCGTCGA,0.716,-0.0952,-0.106,0.0823,0.442,0.268,-0.559,-0.687
ATCGAAAGGTTGAGGTGAGTATAGAGAAAGGGAA,1.24,1.39,1.25,-0.21,1.16,2.38,1.27,0.34
CGAACGAGGGCATGAGTTTATAGCAAATGCCGAT,1.15,1.31,1.81,3.01,1.07,1.42,0.067,4.17
TAACCTAGGTCAGATCGGGCCAGTATACGCTATA,2.52,3.36,3.68,0.17,1.94,4.19,0.384,0.367
TCTGCTAGCTCAACGATGGTCAGCTAATCTGCTA,-0.694,-0.391,-0.546,0.109,-0.436,-0.558,-1.1,-0.902
ATCTCTAGGTAAGACTCAGTTCAGTAAAGAACGC,0.871,0.41,0.438,0.632,0.0419,0.985,0.878,1.74
TCGAGTAAGTTAGGGGCATTCAGAATGGCGTCGA,0.241,0.189,-0.154,0.53,0.495,1.08,-0.16,0.751
CTCGAAAGGTAGGTTGAGGTGAGTATACGGATAA,0.59,0.129,0.396,-0.171,0.223,3.9,1.24,0.0952
AGTCAAAGTTCATCTAGGTGACGTAAGATATGCT,3.92,5.42,5.9,4.62,4.44,3.16,0.193,4.86
